Screens as filed in PubChem BioAssay.
Rows were chosen to be rich in hits. Some 4% of all compounds tested hit in one or more screens of this group.
HIF-2a inh = blocks HIF-2a reporter activity; 786-0 RCC cells HIF-2a reporter, luciferase luminescence, overnight; inhibition, % at 18.8 µM; 0.72% of 360,000 active; AID 624352;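 active = inhibition of the luminescence signal of 40% or more relative to plate controls, in a single-dose primary screen at 18.75 µM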
CF NFkB block = blocks PAF-induced NF-kB reporter in cystic fibrosis cells; inhibition, % at 5 µM; KKLEB NF-kB-GFP reporter, GFP fluorescence overnight; 0.86% of 360,000 active;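 active = at least 50% inhibition at 5 µM, scaled per plate between neutral and stimulator controls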;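 also: PAF is a Pseudomonas aeruginosa culture filtrate used as stimulus; plate controls were PAF-stimulated DMSO wells for no effect and unstimulated DMSO wells for full effect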
KKLEB cytotox = counter-screen for CF NF-kB inhibitors: cytotoxicity. 0.36% of 360,000 active. activity change (cytotoxicity), % at 5 µM. AID 602141. KKLEB CF airway cells viability, ATPlite luminescence, overnight; stronger effect = lower value; cells stimulated with P. aeruginosa culture filtrate;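 active = corrected activity change at or below -50% at 5 µM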
TROY NFkB inh = blocks TROY-dependent signaling in reporter cells | Q293 LMP1-TROYcd NF-kB luciferase reporter, 4 h | inhibition, % at 10 µM | 0.98% of 360,000 active;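 active = compounds whose plate-normalised and pattern-corrected inhibition of the luciferase reporter signal at the single screening dose is 50% or more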
Peg3 prom inh = reduces Peg3 promoter-driven luciferase expression in HeLa; HeLa PEG-Prom luciferase reporter, luminescence, overnight; inhibition, % at 20 µM; 1.7% of 360,000 active; AID 588405;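 active = inhibition of at least 50% at 20 µM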
TWEAK Fn14 block = inhibitors of TWEAK-Fn14 interaction signaling | 2% of 360,000 active | TWEAK-stimulated Fn14 reporter cells, luciferase luminescence, 8 h | inhibition, % at 10 µM | AID 1159606; in the data active = inhibition above about 50%
Active calls of the source: *; / = no result given.

SMILES	HIF-2a inh	CF NFkB block	KKLEB cytotox	TROY NFkB inh	Peg3 prom inh	TWEAK Fn14 block
CCn1c(SCC(=O)N/N=C/c2ccc(C)o2)nnc1-c1ccc(C(C)(C)C)cc1	-13.2	-2.9	-2.1	3.2	2.8	27.4
Cc1cc(Cl)ccc1NC(=O)CCC(=O)N/N=C/c1cccnc1	12.7	-17.4	11.3	0.3	17.0	-16.7
C=CCn1c(SCc2ccc(C(=O)O)cc2)nc2sc(C)c(C)c2c1=O	-10.0	-20.3	-0.5	38.7	-5.2	-1.8
COc1ccc(OCC(=O)NNc2nc3ccccc3s2)cc1	-6.3	-2.7	13.9	78.6*	-4.8	3.6
CN(C)CCCN(C(=O)c1ccc2c(c1)CCCC2)c1nc2cc3c(cc2s1)OCO3	2.6	14.5	6.7	-18.1	57.4*	5.5
CCn1c2ccccc2c2cc([N+](=O)[O-])ccc21	12.5	1.9	11.1	-16.0	2.4	-2.2
Cc1nc2ccc([N+](=O)[O-])cc2nc1C	9.8	-12.6	4.1	0.8	8.6	16.7
CN(C)CCCN(C(=O)c1ccc(Br)s1)c1nc2cc3c(cc2s1)OCO3	-0.2	0.8	-6.0	-13.2	59.2*	-17.0
COc1cccc(Nc2nc(NCC3CCCO3)c3ccccc3n2)c1 (centres undefined)	-2.5	-12.2	-17.1	43.2	24.3	88.5*
CC12CCC(=O)C=C1CCC1C2C(=O)CC2(C)C1CCC2(O)C(=O)CO (centres undefined)	12.7	11.1	-4.1	2.5	4.8	-12.7
O=C(CCN1C(=O)/C(=C\c2ccccc2Cl)SC1=S)N1CCN(c2ccccc2)CC1	59.5*	3.9	7.7	-30.0	100.0*	38.5
Oc1ccc(O)c(Cc2nc3ccccc3s2)c1	13.3	45.6	-8.7	63.2*	1.4	35.2
O=C1S/C(=C\c2ccc(N3CCOCC3)o2)C(=O)N1Cc1ccc(F)cc1	-20.8	-5.7	-23.3	14.5	5.3	51.9*
O=C(CN(Cc1ccc(Br)cc1)S(=O)(=O)c1ccccc1)NCc1cccnc1	16.2	13.7	-14.3	0.3	0.9	13.2
COc1ccccc1Nc1ccc(NC(=O)c2cccc([N+](=O)[O-])c2C)cc1	-158.0	-4.7	-14.1	20.0	-98.3	48.2
O=c1c2ccccc2sn1-c1ccc(F)cc1	-93.5	31.8	-9.2	-19.7	-65.4	-5.1
COc1ccc(-n2c(C)cc(C(=O)COC(=O)c3ccc(O)cc3O)c2C)cc1	-57.6	28.6	21.9	22.7	-95.5	54.4*
CC(=O)c1cccc(OCC(O)CNCC2COc3ccccc3O2)c1 (centres undefined)	6.9	-3.5	-2.2	-13.4	-9.0	-39.2
CCN(CC)S(=O)(=O)c1ccc(C)c(C)c1	15.4	1.0	-1.3	0.9	11.7	17.7
Cc1cccc(N(C)S(=O)(=O)c2ccc3c(c2)C(C)(C)C(=O)N3C)c1	2.1	8.4	4.4	-13.5	-2.4	88.5*
Cc1sc2nc(CN(C(=O)NC3CCCCC3)C3CCCCC3)[nH]c(=O)c2c1C	13.0	-10.9	-4.6	4.1	50.1*	17.9
Cc1ccc2nc(N(CCCN(C)C)C(=O)c3sc4ccccc4c3Cl)sc2c1	-13.2	16.5	-15.2	50.4*	-81.2	73.3*
Cc1c(C(=O)NCc2nnc(-c3ccccc3)o2)oc2c(F)cccc12	-27.0	11.4	-7.7	-12.9	-34.5	-29.1
[O-][n+]1onc2c1CCc1c-2nn(-c2ccccc2Cl)[n+]1[O-]	4.3	0.5	-12.9	5.0	47.4	24.8
CC(=O)c1cccc(NC(=O)Cn2cnc(S(=O)(=O)N3CCC(C)CC3)c2)c1	4.2	8.2	-6.9	-30.8	-18.3	-7.0
SMILES	HIF-2a inh	CF NFkB block	KKLEB cytotox	TROY NFkB inh	Peg3 prom inh	TWEAK Fn14 block
CCn1nc([N+](=O)[O-])c(C(C#N)c2nc3ccccc3n2C)c(Cl)c1=O (centres undefined)	27.2	43.3	-17.1	9.1	25.7	69.4*
Cc1cc(C)c2nc(NCCCNC(=S)NCCCN(C)C)c(C#N)cc2c1	9.2	1.4	-3.0	3.9	90.9*	9.7
C=CCN1C(=O)C(CC(=O)Nc2ccc(OCCC)cc2)N(CCCN2CCN(Cc3ccccc3)CC2)C1=S (centres undefined)	3.7	4.7	-21.1	22.7	52.1*	18.2
O=C(CN1CCCCC1)N=Nc1c(O)[nH]c2ccccc12	-41.5	-10.4	14.7	8.5	-6.5	-1.1
O=C(Nc1nc(-c2ccccc2)c(C(=O)c2ccccc2)s1)c1ccc(S(=O)(=O)N2CCCCC2)cc1	14.1	35.8	0.4	14.6	19.8	51.5*
C#CCOC(=O)CN1C(=O)c2cccc3cccc(c23)C1=O	-92.7	-37.1	-0.6	-56.0	-15.3	10.8
N#CC1(C#N)CC(C=O)=C(N)C1(C#N)CC(=O)C12CC3CC(CC(C3)C1)C2 (centres undefined)	27.0	82.4*	-55.4*	31.0	49.5	86.8*
N/C(=N\OC(=O)c1ccc(Cl)cc1)c1ccc(Cl)cc1	-273.8	-14.2	7.8	-51.0	-337.9	-6.0
CS(=O)(=O)c1ccc(C(=O)Nc2ccc(N3CCOCC3)cc2)c(Cl)c1	2.5	-5.6	-1.4	-1.5	1.4	12.7
CCn1nnnc1SCC(=O)Nc1nc2ccccc2s1	-69.5	1.3	6.5	-24.7	-81.9	39.0
Nc1ncnc2c1ncn2[C@@H]1O[C@H](CO)[C@@H](O)[C@H]1O	0.7	-13.9	16.1	-2.4	-10.7	-57.0
COc1ccccc1CNc1nc(NCc2ccc(C(C)C)cc2)c2sccc2n1	7.7	28.9	-15.2	24.7	95.3*	17.3
Cc1ccc(NS(=O)(=O)c2ccc3c(c2)NC(=O)CCS3)c(C)c1	9.9	7.0	21.7	5.6	35.0	-7.5
O=C(NCC(c1cccs1)N1CCOCC1)c1cc(S(=O)(=O)N2CCOCC2)ccc1Cl (centres undefined)	-4.1	-27.2	12.2	-1.9	-3.9	-7.4
COc1ccc2c(c1)CC(N1CCN(C)CC1)c1cc(OC)ccc1S2 (centres undefined)	10.6	24.6	-14.8	-29.7	68.9*	3.3
COc1ccc2nc(/N=C\N(C)C)sc2c1	-73.2	2.8	-0.1	-27.5	-54.8	-1.1
CCCNC(=O)C1(C)CCCN(Cc2ccc(-n3ccnc3)cc2)C1 (centres undefined)	-1.3	1.8	18.7	-3.0	4.5	-9.6
Cc1ccc2nc3cc([N+](=O)[O-])cc([N+](=O)[O-])c3cc2c1	-130.5	68.1*	-39.4	51.6*	75.1*	87.5*
CCc1cnc(Nc2nc(C(N)Cc3ccc(F)cc3)cs2)nc1 (centres undefined)	5.0	8.2	-24.7	14.6	19.8	11.2
O=C(NCc1cccnc1)c1ccc2sc([C@H]3C[C@H](O)[C@@H](CO)O3)nc2c1	12.5	3.1	-1.0	-3.1	-1.7	1.7
Cc1ccc2nc(NC(=O)C3CCN(S(=O)(=O)c4cc([N+](=O)[O-])ccc4Cl)CC3)sc2c1	-80.7	3.9	5.5	28.6	-32.2	83.0*
COc1cc([N+](=O)[O-])ccc1-c1ccc(/C=C2\C(=O)ON=C2c2ccccc2)o1	9.5	86.7*	-24.9	-1.6	103.4*	67.9*
